Data on 17 compounds can be found in PubChem BioAssay.

A number with no mark means an inactive call. No rule for the calls is given here.

The experiment addresses Pantothenate synthetase (Mycobacterium tuberculosis (strain ATCC 25618 / H37Rv)) (UniProt P9WIL5). Kind of experiment: Coupled enzyme confirmation of inhibitors against recombinant Mtb PanC (AID 375).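 Also: 0% = full reaction with vehicle and 100% = no enzyme background.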 To be noted: coupled enzyme assay; at 10 µM, hits give high values.

Chain of Pantothenate synthetase (Mycobacterium tuberculosis (strain ATCC 25618 / H37Rv)) (P9WIL5 whole entry, looked up): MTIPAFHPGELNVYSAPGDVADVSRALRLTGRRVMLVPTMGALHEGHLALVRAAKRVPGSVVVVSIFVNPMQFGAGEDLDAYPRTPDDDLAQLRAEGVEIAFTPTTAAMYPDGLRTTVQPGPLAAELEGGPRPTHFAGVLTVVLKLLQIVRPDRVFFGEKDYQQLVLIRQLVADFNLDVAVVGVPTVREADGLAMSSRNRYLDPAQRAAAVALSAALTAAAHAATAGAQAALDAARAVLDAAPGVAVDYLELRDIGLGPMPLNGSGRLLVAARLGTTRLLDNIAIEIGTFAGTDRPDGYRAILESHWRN

In general, inhibition refers to the relative decrease from the control value, in per cent. With `COCCn1nnnc1C(C(C)C)N1CCN(C(=O)c2ccco2)CC1` (configuration not stated), the inhibition was 0%.

In the case of `Nn1c(CSc2nc3ccccc3o2)nnc1CSc1nc2ccccc2o1`, the inhibition is 0%.

For `O=C1c2ccccc2C(=O)N1CCCn1nnc(-c2ccc(N3CCOCC3)cc2)n1`, the inhibition was 3%.

With `N#Cc1c2n(c(=O)[nH]c1=O)CCCCC2`, the inhibition is 0%.

In the case of `CC(C)(C)C1CCc2[nH]nc(C(=O)O)c2C1` (configuration not stated), the inhibition was 5%.

Turning to `Cc1cc2c(cc(C(=O)NCc3cccnc3)n2Cc2ccc(Cl)cc2)o1`, the inhibition is 4%.

`O=C(NCCCN1CCOCC1)C1CC(=O)N(CCc2ccccc2)C1` (configuration not stated): the inhibition is 4%.

On to `COc1ccc(OC)c(C2=NOC(C(=O)Nc3cc(C)nn3-c3ccccc3)C2)c1` (configuration not stated), for which the inhibition was 0%.

Regarding `Cc1cc(C)cc(NC(=O)CN(C)S(=O)(=O)c2cnc[nH]2)c1`, the inhibition is 11%.

For `CCn1c(C(C#N)/C(=N\S(=O)(=O)c2cccs2)c2ccccc2)nc2ccccc21` (configuration not stated), the inhibition was 6%.

As for `O=C(O)C1CCCN1c1ncnc2c1oc1ccccc12` (configuration not stated), the inhibition is 0%.

For `CN(C)S(=O)(=O)c1ccc(Oc2ccc(S(=O)(=O)N(C)C)cc2)cc1`, the inhibition was 4%.

`O=C(c1ccc(-c2ccccc2)cc1)N1CCC(C(=O)N2CCCC2)CC1`: the inhibition is 0%.

As to `CN(Cc1ccccc1)Cc1nc2c([nH]1)c(=O)[nH]c(=O)n2C`, the inhibition is 7%.

For `COC(=O)c1ccc2c(c1)C(=O)N(C1CCCCC1)C2=O`, the inhibition is 9%.

As to `COC(=O)Cn1c(=NC(=O)CSCC(=O)Nc2cc(C)on2)sc2ccccc21`, the inhibition was 0%.

For the compound `C(=C\c1ccccc1)/CSc1nnc(-c2ccccn2)n1Cc1ccco1`, the inhibition was 5%.
